The source of these data is PubChem BioAssay.

Test [1] in a line: A549 cell viability effects, profiling panel, calcein-AM fluorescence, 48 h, basal (AID 1162). Conditions: higher = more signal.
Test [2] is described as follows: adipocyte viability effects, profiling panel, cell-based, 3T3-L1 adipocytes, calcein-AM fluorescence, 48 h, basal (AID 1163). Conditions: 3T3-L1 adipocytes viability, higher = more signal.
Test [3] can be described thus: HepG2 cell viability effects, profiling panel, calcein-AM fluorescence, 48 h, basal (AID 1164). To be noted: higher = more signal.
The nature of test [4]: MM1S cell viability effects, profiling panel, calcein-AM fluorescence, 48 h, basal (AID 1165).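 Further: viability of MM1S multiple myeloma cells under basal unstimulated conditions.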 To be noted: higher = more signal.
The nature of test [5]: basal RPMI8226 viability, no added stimulus, profiling panel, cell-based, calcein-AM fluorescence, 48 h, PK04 Diversity Set (AID 1166).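 Further: cells grown under basal conditions without added stimulus.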 Conditions: RPMI8226 myeloma viability, higher = more signal.
Test [6] is described as follows: basal HepG2 mitochondrial membrane potential changes, profiling panel, cell-based, JC-1 fluorescence, 24 h, 100 nL compound (AID 1167). Conditions: higher = more signal.
The nature of test [7]: basal 3T3-L1 adipocyte mitochondrial potential changes, profiling panel, cell-based, JC-1 fluorescence, 3T3-L1 adipocytes, 24 h, 100 nL compound (AID 1168). To be noted: JC-1 mitochondrial fluorescence, higher = more signal, called active from +8 up or from −8 down.
The nature of test [8]: basal RPMI8226 mitochondrial membrane potential changes, profiling panel, cell-based, JC-1 fluorescence, 24 h, 100 nL compound (AID 1169). To be noted: RPMI8226 myeloma, JC-1 mitochondrial potential fluorescence, higher = more signal.
Test [9] can be described thus: basal MM1S mitochondrial membrane potential changes, profiling panel, cell-based, JC-1 fluorescence, 24 h, 100 nL compound (AID 1170). To be noted: higher = more signal.
A short description of test [10]: A549 lung cancer cell viability effects, profiling panel, resazurin fluorescence, 24 h, PK04 Diversity Set (AID 1171). Conditions: higher = more signal, called active from +8 up or from −8 down. On the technique in general: Alamar Blue is a resazurin reagent that responds to reducing activity.

Activity calls are given as the source filed them.
Further: test concentration not given here.

In the case of `CCOC(=O)NN=C1C[C@@H](O)[C@@H](O)[C@@H]2[C@@H]3C(=O)N(C[C@@H]4CCCO4)C(=O)[C@@H]3CC[C@@H]12`, the z-score was 0.0693 in test [1]; -0.637 in test [2]; 0.473 in test [3]; 0.157 in [4]; 0.549 in test [5]; 1.06 in [6]. Further, the z-score was 0.491 (inactive) in test [7], 0.248 in [8], -0.895 in test [9] and -0.175 (inactive) in test [10].

Turning to `COc1ccc([Si](C)(C)[C@@H]2[C@@H](CCO)O[C@]3(C(=O)N(Cc4ccc(NC(C)=O)cc4)c4ccccc43)[C@H]2C)cc1`, the z-score is -1.98 in test [1]; 1.37 in [2]; -2.77 in [3]; -2.47 in [4]; -3.9 in [5]; -1.29 in [6]. Besides, the z-score was -0.0969 (inactive) in test [7], -1.18 in [8], -1.93 in test [9] and -3.2 (inactive) in test [10].

Consider `CC(C)[Si]1(C(C)C)O[C@@H](c2ccccc2)c2cc(C3CC3)nc(-c3ccccc3)c21`, for which the z-score is -0.447 in test [1]; -0.483 in test [2]; -0.244 in [3]; -2.2 in [4]; -1.35 in test [5]; -1.8 in [6]. Further, the z-score in [7] was -0.092 (inactive); in test [8], -0.781; in test [9], -0.192; in test [10], 1.44 (inactive).

Regarding `COCCOC(=O)N1C(=O)[C@@]2(c3cc(C#Cc4ccc(OC)cc4)ccc31)[C@H](C(=O)N1CCN(c3ncccn3)CC1)[C@H]1C(=O)O[C@H](c3ccccc3)[C@H](c3ccccc3)N1[C@@H]2c1ccc(OCCO)cc1`, the z-score is -0.758 in [1]; 0.717 in test [2]; 0.0264 in test [3]; -1.01 in test [4]; 0.581 in [5]; 0.331 in test [6]. The z-score in [7] is 3.91 (inactive); in [8], -0.453; in [9], -0.885; in test [10] it was -0.212 (inactive).

As to `O=C1[C@H]2[C@H]3[C@H](O)[C@H](O)CC(=NOCc4ccccc4)[C@@H]3CC[C@H]2C(=O)N1Cc1ccccc1`, the z-score in [1] was -0.618; in [2], -0.176; in test [3], -0.851; in test [4] it was 0.188; in test [5], -0.16; in test [6], -0.169. Also, the z-score in test [7] is -0.399 (inactive); in [8], -0.164; in [9] it was -0.926; in test [10], 1.59 (inactive).

As for `COC(=O)C1=CCC(c2cccc(Cl)c2)O1` (stereo not given), the z-score in [1] was -0.787; in test [2], -0.0098; in test [3], -1.14; in [4] it was 0.233; in test [5] it was -0.783; in [6] it was -0.549. Also, the z-score in test [7] is 0.00619 (inactive); in test [8], -0.757; in test [9], -0.428; in test [10], 0.107 (inactive).

As for `CO[C@@H]1COC(=O)CC=C[C@@H](C)[C@@H]2C=C[C@H](O)[C@@H](COC(=O)[C@H](C)NC(=O)CC=C[C@H]1C)O2`, the z-score in test [1] is 0.495; in test [2] it was 0.29; in test [3], -0.857; in test [4], 0.23; in [5] it was 0.706; in [6], -0.086. Besides, the z-score is -1.62 (inactive) in test [7], 0.583 in test [8], -0.385 in test [9] and 0.612 (inactive) in test [10].

Regarding `CO[C@H]1O[C@H](CO)[C@@H](OC(=O)Nc2ccc(C#N)cc2)[C@H](OC(=O)c2cc3ccccc3[nH]2)[C@H]1OC(=O)c1cc2ccccc2[nH]1`, the z-score in test [1] is 2.71; in [2], 0.221; in test [3], 0.837; in test [4] it was -2.28; in test [5] it was -0.909; in [6], -1.55. Moreover, the z-score in test [7] was 0.53 (inactive); in test [8] it was -0.405; in test [9], -0.384; in [10], -1.49 (inactive).

As for `C=CC[C@@H]1C=C[C@H](ON=Cc2ccc(C(=O)N3[C@H](c4ccc(C)cc4)[C@@H](C)CC[C@H]3C(=O)OC)cc2)[C@@H](CO)O1`, the z-score in [1] was 0.319; in [2], -0.361; in test [3], -0.431; in [4], -0.581; in test [5], -1.4; in test [6] it was -1.67. Also, the z-score in test [7] was -0.0052 (inactive); in test [8] it was 0.634; in [9] it was -0.434; in test [10] it was -0.299 (inactive).

As to `CC(=O)OC[C@H]1O[C@H](C#CCCCc2ccccc2)C=C[C@@H]1OC(C)=O`, the z-score in test [1] is -0.442; in test [2], -0.0563; in test [3], -2.26; in test [4] it was -3.51; in test [5], -3.61; in test [6], -1.12. Also, the z-score in test [7] was 0.288 (inactive); in [8], -0.861; in test [9], -2.26; in [10] it was 0.899 (inactive).

Regarding `O=C1[C@H]2[C@H]3[C@H](O)[C@H](O)CC(=NOCc4ccccc4)[C@H]3CC[C@H]2C(=O)N1c1ccc(F)cc1F`, the z-score is 0.213 in test [1]; 0.118 in [2]; -0.196 in [3]; 0.772 in test [4]; 0.471 in test [5]; 0.577 in [6]. Moreover, the z-score in test [7] was 0.918 (inactive); in [8] it was 0.305; in test [9], -0.801; in [10] it was -0.0399 (inactive).

In the case of `C=CCC(OC(C)=O)[C@@H]1[C@@H](N(Cc2cc3ccccc3o2)C(=O)Cc2ccc(F)cc2)c2cc(OCCCO)ccc2N1C(=O)Cc1ccc(OC)cc1` (stereo not given in full), the z-score was -0.382 in test [1]; 0.569 in test [2]; 0.585 in test [3]; -0.0962 in test [4]; 0.228 in test [5]; 1.16 in test [6]. Besides, the z-score in test [7] is -0.0927 (inactive); in test [8], 0.774; in test [9], -0.208; in test [10] it was 0.331 (inactive).

As for `C#CCCCON=C1C[C@@H](O)[C@@H](O)[C@@H]2[C@@H]3C(=O)N(CCC(=O)OCC)C(=O)[C@@H]3CC[C@@H]12`, the z-score is -0.284 in test [1]; -0.533 in [2]; -0.675 in [3]; 0.17 in test [4]; -0.608 in test [5]; -1.18 in test [6]. Also, the z-score was -1.66 (inactive) in [7], 0.213 in test [8], -0.123 in test [9] and -0.0981 (inactive) in test [10].

`C[C@H]1Cc2c(-c3ccccc3)nc3c(c2CO1)CN(CCOc1ccccc1)CC3`: the z-score was 2.68 in test [1]; 0.173 in test [2]; 1.27 in test [3]; 0.785 in [4]; 0.11 in test [5]; 0.932 in test [6]. Further, the z-score was 0.281 (inactive) in test [7], -0.324 in test [8], -0.439 in [9] and -0.31 (inactive) in test [10].

Consider `C=CCOC(=O)[C@H]1[C@@H]2C(=O)O[C@@H](c3ccccc3)[C@@H](c3ccccc3)N2[C@@H](c2ccc(OCCOC(=O)[C@H]3C[C@H]4C(=O)N5CCC[C@H]5C(=O)N4[C@H]3c3cccc(OCCO)c3)cc2)[C@]12C(=O)Nc1ccc(I)cc12`, for which the z-score in [1] was -0.0113; in test [2], 0.199; in test [3], 0.144; in [4] it was 0.817; in test [5], -0.452; in [6], -0.0589. Besides, the z-score was -0.518 (inactive) in test [7], -0.855 in test [8], -0.122 in test [9] and 0.9 (inactive) in [10].

As to `CC(C)(C)N1CC=CC23O[C@@H]4C=CCCOC(=O)C4[C@H]2C(=O)N(CCCCCO)[C@@H]3C1=O` (stereo not given in full), the z-score is -0.415 in [1]; 0.231 in test [2]; 2.16 in test [3]; 1.87 in test [4]; 0.227 in test [5]; 0.705 in test [6]. Further, the z-score in test [7] was 0.18 (inactive); in test [8], 0.117; in [9] it was -0.29; in [10], 0.0951 (inactive).
